LYPLA1 inh = LYPLA1 (human) inhibition in PME1 counter-screen; recombinant LYPLA1, FP-Rh probe fluorescence polarization; inhibition, % at 5.9 µM; 320,000 compounds, 0.16% hits; AID 2174; O75608;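 active = inhibition above the mean of all tested compounds plus 3 SD, set per campaign, cut at about 14% in these data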;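 also: inhibitors block serine hydrolase probe labeling of LYPLA1 so polarization falls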
PME-1 primary = PME-1 (human) inhibition | Q9Y570 | recombinant PME-1, FP-Rh probe fluorescence polarization | inhibition, % at 5.9 µM | 320,000 compounds, 0.53% hits | AID 2130;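 active = inhibition above the campaign mean of all compounds plus 3 SD, cut at about 26% in these data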;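 also: competitive labeling of PME-1 active site by serine hydrolase directed probe; inhibitors block probe labeling so polarization falls and inhibition rises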
Target sequence (Q9Y570 whole entry, looked up): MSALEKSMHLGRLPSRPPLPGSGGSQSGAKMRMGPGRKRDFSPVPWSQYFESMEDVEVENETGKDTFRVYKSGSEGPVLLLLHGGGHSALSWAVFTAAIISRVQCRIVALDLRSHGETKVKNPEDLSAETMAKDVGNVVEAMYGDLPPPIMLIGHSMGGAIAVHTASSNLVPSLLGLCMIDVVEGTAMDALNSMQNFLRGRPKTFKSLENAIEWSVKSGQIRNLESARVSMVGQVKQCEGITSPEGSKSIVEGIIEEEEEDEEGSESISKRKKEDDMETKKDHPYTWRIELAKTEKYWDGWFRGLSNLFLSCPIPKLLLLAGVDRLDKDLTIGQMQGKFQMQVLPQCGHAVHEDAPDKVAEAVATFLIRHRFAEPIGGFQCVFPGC
PAD4 inh = PAD4 (human) enzyme inhibition; AID 485272; 330,000 compounds, 0.41% hits; Q9UM07; recombinant PAD4, RCA probe fluorescence polarization; inhibition, % at 6.36 µM;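 active = percent inhibition above a cutoff equal to the mean of all tested compounds plus 3 SD, cut at about 15% in these data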
Fam108B counter = blocks mouse Fam108B hydrolase in RBBP9 counter-screen. AID 1947. inhibition, % at 9.51 µM. 300,000 compounds, 0.33% hits. recombinant Fam108B, FP-Rh probe fluorescence polarization;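 active = inhibition above the screen mean inhibition plus 3 SD, computed separately per campaign, cut at about 18% in these data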;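 also: inhibitors lower polarization as less probe binds the enzyme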
GSTO1 counter = GSTO1 inhibition, counter-screen for RBBP9 inhibitors; P78417; recombinant GSTO1, activity-based probe fluorescence polarization; inhibition, % at 5.96 µM; 300,000 compounds, 1.1% hits; AID 1974;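 active = inhibition above the campaign mean inhibition plus 3 SD, cut at about 35% in these data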
Target sequence (P78417 whole entry, looked up): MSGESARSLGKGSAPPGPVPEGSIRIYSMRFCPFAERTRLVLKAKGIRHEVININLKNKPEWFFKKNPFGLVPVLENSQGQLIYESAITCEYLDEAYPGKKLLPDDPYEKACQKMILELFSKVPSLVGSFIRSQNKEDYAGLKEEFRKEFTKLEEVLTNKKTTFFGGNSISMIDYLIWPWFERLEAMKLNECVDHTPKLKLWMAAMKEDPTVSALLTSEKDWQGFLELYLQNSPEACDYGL
LYPLA2 inh = blocks human lysophospholipase 2, a PME1 counter-screen; O95372; recombinant LYPLA2, FP-Rh probe fluorescence polarization; inhibition, % at 5.9 µM; 320,000 compounds, 0.38% hits;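 active = inhibition above the screen-wide mean plus 3 SD, limit set per campaign, cut at about 26% in these data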
GSTO1 inh conf = GSTO1 (human) inhibition, confirmation; shares compounds with GSTO1 counter; recombinant GSTO1, probe fluorescence polarization; inhibition, % at 5.96 µM; 2,400 compounds, 54% hits; AID 2176;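 active = inhibition above the primary screen's cutoff, its mean inhibition plus 3 SD, cut at about 35% in these data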;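 also: loss of polarization as inhibitors block binding of rhodamine sulfonate ester activity probe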
GSTO1 ABPP inh = blocks recombinant human glutathione S-transferase omega 1; shares compounds with GSTO1 counter; recombinant GSTO1, gel ABPP SE-Rh probe fluorescence; inhibition, % at 1 µM; 130 compounds, 30% hits;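 active = inhibition of the enzyme GSTO1 above about 75%, limit read from the data; inactive = inhibition below that limit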
Large screens that a line does not name were inactive (follow-up assays come after a bar, where shown). An excerpt weighted towards active compounds, which were near 1.8% of everything screened.

COc1cc(NC(=O)c2onc(C)c2Cl)cc(OC)c1OC	none
CC1(C)Cc2c(sc3[nH]c(=S)[nH]c(=O)c23)CO1	none
O=C1C2C3C=CC(C2C(=O)N1c1ccccc1O)C1C2C(=O)N(c4ccccc4O)C(=O)C2C31 (stereo unspecified)	none
COc1ccccc1NC(=O)Cc1nc(CCl)cs1	GSTO1 counter 68 | GSTO1 inh conf 95 | GSTO1 ABPP inh inactive
CC1(C)CC(=O)C(C=Nc2ccc(O)c(N=CC3=C(O)CC(C)(C)CC3=O)c2)=C(O)C1	GSTO1 counter 85 | GSTO1 inh conf 67
O=C1NN(c2ccccc2)C(=O)/C1=C/c1cccs1	GSTO1 counter 63 | GSTO1 inh conf inactive
N#Cc1nc(COc2ccccc2F)oc1NCCc1ccccc1	GSTO1 counter 43 | GSTO1 inh conf inactive
O=C1c2cc([N+](=O)[O-])cc3cc([N+](=O)[O-])cc(c23)C(=O)N1c1ccccn1	GSTO1 counter 42 | GSTO1 inh conf inactive
COc1ccc2nc(SCC(=O)Nc3ccc4c(c3)OCCO4)[nH]c2c1	none
Clc1cccc(Cl)c1C1Nc2cccc3cccc(c23)N1	GSTO1 counter 47 | GSTO1 inh conf inactive
CCc1cccc(NS(=O)(=O)c2c(C)nc3scc(C)n3c2=O)c1	none
Fc1cccc(Cl)c1C1Nc2cccc3cccc(c23)N1	none
CCOc1ccc(N=Nc2c(=O)[nH]n3c(=O)cc(C)[nH]c23)cc1	none
CCCCC1=CC2=CC(=O)C(C)(OC(=O)CC)C(=O)C2=CN1CC(C)C (stereo unspecified)	none
COC(=O)c1ccc(-n2c(C)cc(C(=O)COC(=O)C3=COCCO3)c2C)cc1	none (no result: LYPLA1 inh, PME-1 primary, Fam108B counter, GSTO1 counter, LYPLA2 inh)
O=C(CNC(=O)c1ccco1)N=Nc1c(O)[nH]c2ccc([N+](=O)[O-])cc12	GSTO1 counter 50 | GSTO1 inh conf 62
CC(=O)N(c1nnc(-c2ccc(C)cc2)s1)C1CCCC1	none
CN(C)C(=O)c1ccc(NC(=O)COC(=O)C2(c3ccccc3)CCCC2)cc1	none (no result: LYPLA1 inh, PME-1 primary, Fam108B counter, GSTO1 counter, LYPLA2 inh)
CCC(C(=O)OCC(=O)Nc1ccc(Cl)c(S(=O)(=O)N(C)C)c1)c1ccccc1 (stereo unspecified)	GSTO1 counter 65 | GSTO1 inh conf inactive
O=C(c1[nH]ncc1-c1cccc(Br)c1)C1CO1 (stereo unspecified)	GSTO1 counter 82 | GSTO1 inh conf 90 | GSTO1 ABPP inh inactive
Cc1ccc(CN=Cc2[nH]c3ccc(Br)c(Cl)c3c2O)cc1	GSTO1 counter 52 | GSTO1 inh conf inactive
COC(=O)CCC(=O)OC1(C)C(=O)C2=CN(C(CO)CO)C(c3ccc(OC)cc3)=CC2=C(Br)C1=O (stereo unspecified)	GSTO1 counter 49 | GSTO1 inh conf 51
CCN(C(=S)Nc1cccnc1)c1ccccc1	none
CCN(CC)CCNc1cc(C)nc2c1C(=O)C(=O)C=C2N1CCCCC1	GSTO1 counter 77 | GSTO1 inh conf 45
COC/C=C/C1=CC2=CC(=O)C(C)(OC(=O)c3cnc4ccccc4n3)C(=O)C2=CN1c1ccccc1 (stereo unspecified)	GSTO1 counter 38 | GSTO1 inh conf inactive
Oc1ccc(/C=N/Nc2ccc(Cl)nn2)cc1O	GSTO1 counter 60 | GSTO1 inh conf inactive
CCOc1cc(CNc2ccc(N3CCCCC3)cc2)cc(Br)c1OCC(=O)NC(C)(C)C	none
C=C(C)CNC(=S)N=Nc1c(O)[nH]c2ccc([N+](=O)[O-])cc12	GSTO1 counter 42 | GSTO1 inh conf 37
O=C(OCc1ccc(F)cc1)c1cc(S(=O)(=O)N2CCCCC2)ccc1N1CCOCC1	none
COc1ccc(NC(=S)NC(=O)c2ccc(Br)o2)cc1	GSTO1 counter 45 | GSTO1 inh conf inactive
Cc1ccc(S(=O)(=O)N(C(=O)c2ccncc2)c2ccc(OC(=O)c3ccncc3)c3ccccc23)cc1	GSTO1 counter 43 | GSTO1 inh conf inactive
COc1ccc(C(=O)OC2CCN(C)CC2)cc1	none
NC(=O)N=Nc1c(O)[nH]c2ccc([N+](=O)[O-])cc12	none
Cc1ccc(OC(C)C(=O)Nc2ncc(Cl)cc2Cl)c([N+](=O)[O-])n1 (stereo unspecified)	none (no result: LYPLA1 inh, PME-1 primary, Fam108B counter, GSTO1 counter, LYPLA2 inh)
CCN(CCCNS(=O)(=O)c1ccc2c(c1)oc(=O)n2C)c1cccc(C)c1	GSTO1 counter 38 | GSTO1 inh conf 36
CCCCC1(c2ccc(F)cc2)NC(=O)N(CC(=O)Nc2ccc(N3CCOCC3)cc2)C1=O (stereo unspecified)	none (no result: LYPLA1 inh, PME-1 primary, Fam108B counter, GSTO1 counter, LYPLA2 inh)
CCOc1ccccc1C(=O)Nc1ccc2nc(N3CCN(c4ncccn4)CC3)cc(C)c2c1	none
COc1ccc(/C=C(\C#N)C(=O)N2COCC2(C)C)cc1	none
CC(=O)N1CCN(C(=O)CCc2nnc(CCCCc3ccccc3)o2)CC1	none
CCOc1ccc(S(=O)(=O)/N=C(/Nc2ccc(C)c(S(=O)(=O)N3CCOCC3)c2)c2ccccc2)cc1	none (no result: LYPLA1 inh, PME-1 primary, Fam108B counter, GSTO1 counter, LYPLA2 inh)
CC(OC(=O)c1ccc([N+](=O)[O-])s1)C(=O)Nc1ncc(Cl)cc1Cl (stereo unspecified)	GSTO1 counter 46 | GSTO1 inh conf inactive
CC(CCc1ccccc1)NC(=O)CN1CCN(c2ccc(O)cc2)CC1 (stereo unspecified)	GSTO1 counter 38 | GSTO1 inh conf inactive
COc1ccc2nc(NNC(=O)c3cc(=O)c4ccccc4o3)sc2c1	none
CCCCn1c(NC(=O)c2ccc(Br)o2)c(S(=O)(=O)c2ccccc2)c2nc3ccccc3nc21	GSTO1 counter 58 | GSTO1 inh conf 67
O=C1NN(c2ccccc2)C(=O)/C1=C\c1coc2ccc(O)cc2c1=O	GSTO1 counter 50 | GSTO1 inh conf 36
CC1Sc2ccc(S(=O)(=O)N3CCC(C(=O)N(C)Cc4ccccc4)CC3)cc2NC1=O (stereo unspecified)	none
Cc1ccc(S(=O)(=O)N(C(=O)c2ccncc2)c2ccc(OC(=O)c3ccncc3)c3ccccc23)c(C)c1	GSTO1 counter 55 | GSTO1 inh conf inactive
O=C(O)c1cc2c(cn1)[nH]c1ccccc12	GSTO1 counter 56 | GSTO1 inh conf inactive
CCC(Sc1nc(-c2cccc(OC)c2)c(C#N)c(=O)[nH]1)C(=O)Nc1nnc(C(C)C)s1 (stereo unspecified)	GSTO1 counter 50 | GSTO1 inh conf 62
COc1ccc2c(CC(=O)N3CCN(S(=O)(=O)c4ccc(F)cc4)CC3)coc2c1	none (no result: Fam108B counter, GSTO1 counter)
O=C1C2C3C=CC(C2C(=O)N1c1ccc(O)cc1)C1C2C(=O)N(c4ccc(O)cc4)C(=O)C2C31 (stereo unspecified)	GSTO1 counter 42 | GSTO1 inh conf inactive
CN(C)S(=O)(=O)c1cc(NC(=O)COC(=O)Cc2cccc3ccccc23)ccc1Cl	none
CCOc1cc(-c2c(C#N)c(N)nc3c2CCc2ccccc2-3)ccc1O	none
